Results filed as inconclusive are left out. Active and inactive are the calls of the source. Calls follow the shape of the dose curve; as a rule, active = well fitted curve in the direction sought with a large enough effect; inconclusive = small, poorly fitted or top-dose-only effect, or another doubt; inactive = no such curve, though single readings can be large; an effect the other way counts as inactive or inconclusive.
assay: qHTS of pediatric cancer cell lines to identify multiple opportunities for drug repurposing: Confirmatory screen for Rh18 cells (AID 1347125); details: Rh18 rhabdomyosarcoma cells, viability; series mostly up to 45.9 µM; activity change, negative = cytotoxic: at the top concentration
How it was run: (§1)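 Cells (500-1,000/well) in growth media were settled 5 h at 37 degrees C, then given compounds for 48 h. Viability was read as CellTiter-Glo luminescence. Primary runs used MIPE at 11 points (0.78 nM-46 µM) and NPC at 8 points (0.59 nM-46 µM); follow-ups used 11 points.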
% is scaled to controls: 0 for no effect and ±100 for the full control effect; potency is read from the fitted curve at half-maximal effect.
Also: nearly all actives have a fitted effect of over 55% in size.

Structure (SMILES)	activity change, negative = cytotoxic	Potency
C[C@@H]1[C@H](O)[C@@H](C)C=CC=CC=CC=CC=CC=CC=C[C@H](O[C@@H]2O[C@H](C)[C@H](O)[C@H](N)[C@@H]2O)C[C@@H]2O[C@](O)(C[C@@H](O)C[C@@H](O)[C@H](O)CC[C@@H](O)C[C@@H](O)CC(=O)O[C@H]1C)C[C@H](O)[C@@H]2C(=O)O	-2.88% (inactive)	–
CNC(=O)[C@H](CC1=CN=C2C=CCC=C12)NC(=O)[C@@H](CC(=O)NO)CC(C)C	–	1.47 µM (active)
CCC(=O)OCC(=O)[C@@]1(OC(=O)CC)[C@@H](C)C[C@@H]2[C@H]3CCC4=CC(=O)C=C[C@]4(C)[C@@]3(F)[C@@H](O)C[C@@]21C	-7.65% (inactive)	–
CC[C@]1(O)C[C@H]2CN(CCC3=c4ccccc4=N[C]3[C@@](C(=O)OC)(c3cc4c(cc3OC)N(C)[C@H]3[C@@](O)(C(N)=O)[C@H](O)[C@]5(CC)C=CCN6CC[C@]43[C@@H]65)C2)C1	-30.7% (inactive)	–
COc1cc(CNC(=O)CCCCC=CC(C)C)ccc1O	-10.6% (inactive)	–
CC(C)n1c(C=C[C@H](O)C[C@H](O)CC(=O)O)c(-c2ccc(F)cc2)c2ccccc21	–	8.27 µM (active)
CC1CNc2c(cccc2S(=O)(=O)N[C@@H](CCCN=C(N)N)C(=O)N2CC[C@@H](C)C[C@@H]2C(=O)O)C1 (stereo partly drawn)	2.38% (inactive)	–
C[C@@]1(c2cc(-c3cncnc3)c(F)cc2F)CCSC(N)=N1	-8.87% (inactive)	–
CCOC(=O)[C@H](CCc1ccccc1)N[C@@H](C)C(=O)N1CCCC1C(=O)O (stereo partly drawn)	–	13.1 µM (active)
CC1=C(CC(=O)O)c2cc(F)ccc2C1=Cc1ccc(S(C)=O)cc1 (stereo not drawn)	2.71% (inactive)	–
CSc1cccc(Nc2ncc3cc(-c4c(Cl)cccc4Cl)c(=O)n(C)c3n2)c1	–	3.29 µM (active)
Cc1ccccc1-n1c(Cn2nc(-c3cccc(O)c3)c3c(N)ncnc32)nc2cccc(C)c2c1=O	-11.5% (inactive)	–
CCC[C@H](Nc1nc(-c2ccc(NC(=O)NCC)c(OC)c2)ncc1C)c1cccnc1	-34.4% (inactive)	–
Cc1cccc(-c2[nH]c(C(C)(C)C)nc2-c2ccc3c(c2)OCO3)n1	10.6% (inactive)	–
CCN(CCO)CCCOc1ccc2c(Nc3cc(CC(=O)Nc4cccc(F)c4)[nH]n3)ncnc2c1	-19.5% (inactive)	–
CC1(COc2ccc3c(c2)ncn3-c2ccc3cccc(N4CCC(N)CC4)c3n2)COC1	-2.65% (inactive)	–
Nc1ccn([C@@H]2O[C@H](CO)[C@@H](O)[C@H]2O)c(=O)n1	-3.93% (inactive)	–
COc1cc2ncnc(Nc3cc(Br)c(O)c(Br)c3)c2cc1OC	-16.7% (inactive)	–
Cc1ccc(C(=O)N(CCCN)[C@@H](c2nc3cc(Cl)ccc3c(=O)n2Cc2ccccc2)C(C)C)cc1	-45.6% [at 95.5 µM] (inactive)	–
Cc1csc(-c2nnc(Nc3ccc(Oc4ncccc4-c4ccnc(N)n4)cc3)c3ccccc23)c1	-17.4% (inactive)	–
Cc1ccc(C(=O)N(CCCN)[C@@H](c2oc3cc(Cl)ccc3c(=O)c2Cc2ccccc2)C(C)C)cc1	–	26.1 µM (active)
O=C1Nc2ccc(I)cc2C1=Cc1cc(Br)c(O)c(Br)c1	9.06% (inactive)	–

assay: qHTS of pediatric cancer cell lines to identify multiple opportunities for drug repurposing: Confirmatory screen for Rh30 cells (AID 1347126); details: Rh30 rhabdomyosarcoma cell viability; series mostly up to 45.9 µM; activity change, negative = cytotoxic: at the top concentration
How it was run: as §1

Structure (SMILES)	activity change, negative = cytotoxic	Potency
C[C@@H]1[C@H](O)[C@@H](C)C=CC=CC=CC=CC=CC=CC=C[C@H](O[C@@H]2O[C@H](C)[C@H](O)[C@H](N)[C@@H]2O)C[C@@H]2O[C@](O)(C[C@@H](O)C[C@@H](O)[C@H](O)CC[C@@H](O)C[C@@H](O)CC(=O)O[C@H]1C)C[C@H](O)[C@@H]2C(=O)O	-6.94% (inactive)	–
CNC(=O)[C@H](CC1=CN=C2C=CCC=C12)NC(=O)[C@@H](CC(=O)NO)CC(C)C	–	1.47 µM (active)
CCC(=O)OCC(=O)[C@@]1(OC(=O)CC)[C@@H](C)C[C@@H]2[C@H]3CCC4=CC(=O)C=C[C@]4(C)[C@@]3(F)[C@@H](O)C[C@@]21C	-14.8% (inactive)	–
CC[C@]1(O)C[C@H]2CN(CCC3=c4ccccc4=N[C]3[C@@](C(=O)OC)(c3cc4c(cc3OC)N(C)[C@H]3[C@@](O)(C(N)=O)[C@H](O)[C@]5(CC)C=CCN6CC[C@]43[C@@H]65)C2)C1	-5.08% (inactive)	–
COc1cc(CNC(=O)CCCCC=CC(C)C)ccc1O	-0.611% (inactive)	–
CC1CNc2c(cccc2S(=O)(=O)N[C@@H](CCCN=C(N)N)C(=O)N2CC[C@@H](C)C[C@@H]2C(=O)O)C1 (stereo partly drawn)	–	20.8 µM (active)
C[C@@]1(c2cc(-c3cncnc3)c(F)cc2F)CCSC(N)=N1	6.09% (inactive)	–
CCOC(=O)[C@H](CCc1ccccc1)N[C@@H](C)C(=O)N1CCCC1C(=O)O (stereo partly drawn)	–	7.37 µM (active)
CC1=C(CC(=O)O)c2cc(F)ccc2C1=Cc1ccc(S(C)=O)cc1 (stereo not drawn)	10.4% (inactive)	–
CSc1cccc(Nc2ncc3cc(-c4c(Cl)cccc4Cl)c(=O)n(C)c3n2)c1	–	6.57 µM (active)
Cc1ccccc1-n1c(Cn2nc(-c3cccc(O)c3)c3c(N)ncnc32)nc2cccc(C)c2c1=O	–	13.1 µM (active)
CCN(CCO)CCCOc1ccc2c(Nc3cc(CC(=O)Nc4cccc(F)c4)[nH]n3)ncnc2c1	0.425% (inactive)	–
CC[C@H](NC(=O)[C@H](C)NC)C(=O)N1C[C@@H](O)C[C@H]1Cc1c(-c2[nH]c3cc(F)ccc3c2C[C@H]2C[C@H](O)CN2C(=O)[C@H](CC)NC(=O)[C@H](C)NC)[nH]c2cc(F)ccc12	13.6% (inactive)	–
COc1cc([C@@H]2c3cc4c(cc3[C@@H](O[C@@H]3O[C@@H]5CO[C@@H](C)O[C@@H]5[C@H](O)[C@@H]3O)[C@H]3COC(=O)[C@H]23)OCO4)cc(OC)c1O	–	4.65 µM (active)
CON(C)C(=O)N1N=C(c2cc(F)ccc2F)S[C@]1(CCCN)c1ccccc1	7.82% (inactive)	–
C[C@@H]1C[C@H]2[C@@H]3CCC4=CC(=O)C=C[C@]4(C)[C@@]3(F)[C@@H](O)C[C@]2(C)[C@@]1(O)C(=O)CO	-22.8% (inactive)	–
C[C@H](c1ccc(F)cc1CCCC(=O)O)N(c1cc(F)ccc1F)S(=O)(=O)c1ccc(Cl)cc1	-3.4% (inactive)	–
Cc1ccc(C(=O)N(CCCN)[C@@H](c2nc3cc(Cl)ccc3c(=O)n2Cc2ccccc2)C(C)C)cc1	–	38 µM (active)
Cc1csc(-c2nnc(Nc3ccc(Oc4ncccc4-c4ccnc(N)n4)cc3)c3ccccc23)c1	-19.2% (inactive)	–
Cc1ccc(C(=O)N(CCCN)[C@@H](c2oc3cc(Cl)ccc3c(=O)c2Cc2ccccc2)C(C)C)cc1	–	23.3 µM (active)
O=C1Nc2ccc(I)cc2C1=Cc1cc(Br)c(O)c(Br)c1	–	1.17 µM (active)

Source: PubChem BioAssay (NCATS)
